Drawing on the OligoGym collection, this text covers sensor-assay potency score (higher = more potent) for 36 sequences.
Note: reference of the scale not given here.

One test deals with TMEM90B. Description: pooled miR-30 sensor sort-seq; sequence = guide strand. The settings on record: shRNA.
TGTGTCGCTTGAGTAGTCGCTC yielded a sensor-assay potency score (higher = more potent) of 0.302.
Take TTATTTCTCAGCATTCATCTGG: the sensor-assay potency score (higher = more potent) is 0.827.
TATTTCTCAGCATTCATCTGGT: the sensor-assay potency score (higher = more potent) was found to be 0.677.
Same read-out and setting: to TCACTCTCTGTGTCGCTTGAGT belongs -1.01.
On to TTGTATATTGCTAATGCGGTGG, for which the sensor-assay potency score (higher = more potent) is -0.114.
Take TTGAGTAGTCGCTCTCCAGCTC: the sensor-assay potency score (higher = more potent) is -0.0875.
On the same count and under the same terms, the same measure for TTTCTCAGCATTCATCTGGTAA: -0.53; for TTAATTAAACCATTCCTCTTGC: 0.249.
Same read-out and setting: to TTCATCTGGTAACTTAAGCAGC belongs -0.817; to TAGAGGATGATGTTGGGCCGGT, -0.523; to ATCATTTGTACTGTACAGCATC, -1.17.
With TCGATGAAGGTGGTCTCGCAGC, the sensor-assay potency score (higher = more potent) is -1.08.

The next test has as its target TMOD3. The description is as above. The settings on record: shRNA.
TATAGCATTAGCTGCTCTGGTT registered a sensor-assay potency score (higher = more potent) of -0.335.
TTTTCTTCTGTAAAAGTCTGTA came in with a sensor-assay potency score (higher = more potent) of -0.198.
Still for that read-out and setting: the same measure for TTATATTACAGAACTTTGTATT: -0.879; for TTACAATTTGATAACAACTAAA: -1.42; for TAGTTCTCTTCAAACTCTCTTC: -0.63.
Same read-out and setting: the same measure for TAACGCATCAATCAGTGCCAGA: -1.33; for TTTTTCTTCTGTAAAAGTCTGT: 0.6.
In turn, TTACAGAACTTTGTATTCGTTA showed a sensor-assay potency score (higher = more potent) of 0.0652.
TTTTTGTTATAGCATTAGCTGC: the sensor-assay potency score (higher = more potent) is -1.37.
Regarding TTTCATTATCTCTTAACGCATC, the sensor-assay potency score (higher = more potent) is -0.758.
TAGGGCACATAGTCTTCCCTGT gave a sensor-assay potency score (higher = more potent) of -0.185.
On the same count and under the same terms, the same measure for TTCAACAAGATGAGCATCGTTT: -0.31.

For a further test, the target named is TNFAIP2. The description is as above. The note with it: shRNA.
Regarding TCAATCTTGATGGCACTGGGGT, the sensor-assay potency score (higher = more potent) is -0.553.
As for TTGGCAATAACATTGGCCCTGT, the sensor-assay potency score (higher = more potent) is -0.0405.
TAATTCGTCAGCTGCTTGCCTC came in with a sensor-assay potency score (higher = more potent) of -0.825.
The sequence TATCGTTTACAAAGAGTCCTTG returned a sensor-assay potency score (higher = more potent) of -0.0149.
Sequence TTCTGCTCCATGGACATCCGGA yielded a sensor-assay potency score (higher = more potent) of -0.115.
TCGGACATGTAAACAAACCAAG gave a sensor-assay potency score (higher = more potent) of -1.46.
The sequence TATCAAACACGCTAACTCCTAC gave a sensor-assay potency score (higher = more potent) of -0.68.
Sequence TATCTGTGAGCCCAAGTCCAGC came in with a sensor-assay potency score (higher = more potent) of -1.63.
In turn, TTCTGTCTTCCATTCCACCATT returned a sensor-assay potency score (higher = more potent) of -1.13.
Regarding TTTCTCTTCCAGTTCTGTCTTC, the sensor-assay potency score (higher = more potent) was -0.182.
TCAACATACATACAAAAGCAGT gave a sensor-assay potency score (higher = more potent) of -1.49.
Take TAGCTCCAGAGCTCGGTCCATC: the sensor-assay potency score (higher = more potent) is -1.52.
